Molecules are shown by their SMILES. ± gives the standard deviation.

The test has as its system OVCAR-3-derived ovarian cancer stem-like cells (spheroids). The test can be described thus: cell growth relative to untreated control; higher = more growth (less inhibition). Conditions: 2.29 µM; 96 h. The essentials:
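OVCAR-3 spheroid-derived stem-like cells were trypsin-dissociated, seeded at 50,000 cells/mL in stem cell medium in ultra-low attachment 96-well plates and preincubated 24 h. Compounds were then added at 2.29 uM for 96 h at 37°C, 5% CO2, in 4 replicate wells. Viability was read as TOX8 resazurin fluorescence (ex 560/em 590 nm) after 4 h. Percent growth was calculated relative to untreated wells after blank subtraction and Grubbs outlier removal.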
`CC(=O)SC(SC(C)=O)SC(C)=O` showed a cell growth of 97.1 ± 26%. To `O=C(O)c1ccc(NC(c2ccccc2)c2ccc3cccnc3c2O)cc1` (stereo not given) belongs 89.7 ± 46%; to `CCCCCC/C=C\CCCCCCCCCc1cccc(OC)c1O`, 115 ± 69%. In the case of `c1ccc2c(c1)nnn1c3cnccc3nc21`, the cell growth was 58.8 ± 9.3%. To `CNc1nc(N(C)C)nc(N(C)C)n1` belongs 89.9 ± 20%; to `N[C@H](C(=O)O)[C@@H]1CC(Cl)=NO1`, 85.3 ± 21%.

In the case of `CN(CO)c1nc(N(C)CO)nc(N(C)CO)n1`, the cell growth was found to be 83.5 ± 18%.

For the compound `NC(=O)C#CC(N)=O`, the cell growth was 55.9 ± 13%. Next, `CC1=NC(C(C)C)C(=O)O1` (stereo not given): 122 ± 74%. To `O=c1ccc2ccc(CBr)cc2o1` belongs 84.2 ± 21%. The compound `CC(C)(O)CCC(O)C(C)(O)C1CCC2(O)C3=CC(=O)C4(O)CC(O)C(O)CC4(C)C3CCC12C.CC(C)(O)CCC(O)C(C)(O)C1CCC2(O)C3=CC(=O)C4CC(O)C(O)CC4(C)C3CCC12C` (stereo not given) registered a cell growth of 98 ± 21%. `CCN1CCC(O)(/C=C/c2ccc(C)cc2)C(C(=O)/C=C/c2ccc(C)cc2)C1` (stereo not given) came in with a cell growth of 98.5 ± 13%. In the case of `CC(CN(C)C)C(=O)c1ccccc1C(=O)O` (stereo not given), the cell growth was 92.7 ± 31%. For the compound `COC(=O)[C@@H]1[C@H](O)[C@H](C)[C@H](O)[C@H](C)/C=C\C=C(/C)C(=O)Nc2c(C)c(OC(C)=O)c3c(c2O)C(=O)C(C)=C2OCOC(=C23)/C(C)=C/[C@@](C)(O)[C@H](O)[C@@H](C)[C@H]1OC(C)=O`, the cell growth came out at 110 ± 22%. The compound `CC[C@]1(O)C[C@@H]2CN(CCc3c([nH]c4ccccc34)[C@@](C(=O)OC)(c3cc4c(cc3OC)N(C)[C@H]3[C@@](O)(C(=O)OC)[C@H](OC(C)=O)[C@]5(CC)C=CCN6CC[C@]43[C@@H]65)C2)C1` showed a cell growth of 49.1 ± 11%.

Source of the values: the supplement of paper PMC3484114.
